Data taken from publication PMC4552634, “A New Set of Chemical Starting Points with Plasmodium falciparum Transmission-Blocking Potential for Antimalarial Drug Discovery” (PLoS ONE, 2015).
Like-named read-outs stand apart in the source and are kept apart here. About 3,200 (25%) of roughly 13,000 compounds showed an effect of 50% or more. This is one part of the list.

Test system: P. falciparum stage V gametocytes
Set-up: BacTiter-Glo ATP luminescence viability of purified stage V gametocytes in 384-well plates, per cent inhibition versus DMSO
Conditions: 48 h, 5 µM, inhibitor

| Structure (SMILES) | % Inhibition [%] | % Inhibition (% Inhibition) [%] |
| --- | --- | --- |
| CN(C)C(=O)n1cnc(S(=O)(=O)N(C)c2ccc(Cl)cc2)n1 [TCMDC-134395] | 5.684 | – |
| COC(=O)c1ccc(CCC(C)NCC(O)c2cccc(C(F)(F)F)c2)cc1 (centres unmarked) [TCMDC-131440] | 17.3 | – |
| Cc1cc(NCCC(=O)Nc2ccccc2)nc(NCCc2ccc(F)cc2)n1 [TCMDC-134783] | 44.82 | – |
| CCCN(CCC)CCCNc1ccc(C(=O)Nc2ccc(OCC)cc2)cc1[N+](=O)[O-] [TCMDC-125691] | 12.73 | – |
| Cc1cccc(Nc2nc(C)cc(N3CCCN(CC4CCCCC4)CC3)n2)c1 [TCMDC-137025] | -12.77 | – |
| CN(C)CCCOc1ccc(CCNCc2cccc(Oc3ccc(Cl)cc3)c2)cc1 [TCMDC-140092] | 79.59 | – |
| CN(C)CCOc1cc(NC(=O)Nc2ccc(-c3ccncc3)c(Cl)c2)ccc1I [TCMDC-139135] | 19.45 | – |
| Cc1cc(C)c(C(=O)Nc2n[nH]c3nnc(-c4cccc(F)c4F)cc23)c(C)c1 [TCMDC-141220] | 6.955 | – |
| CN1CCC(c2cc3c(cc2Br)CCN3C(=O)Nc2ccc(-c3ccncc3)c(Cl)c2)CC1 [TCMDC-139228] | 3.26 | – |
| CCc1cc(NC2CCN(C)CC2)nc(Nc2cccc(OC)c2)n1 [TCMDC-134002] | 40.04 | – |
| Cc1cc(NN=Cc2ccccc2F)c2cccc(C)c2n1 [TCMDC-142068] | -42.7 | – |
| Cc1cc2cc(NC(=O)Nc3ccnc4ccccc34)ccc2n1C [TCMDC-139291] | -17.26 | – |
| CC(C)(C)c1ccc(Cn2nc(C(=O)N3CCN(C(=O)C4CCCO4)CC3)c3ccccc32)cc1 (stereo not drawn) [TCMDC-134381] | -2.653 | – |
| Cc1ccc(/C=C/C(=O)NC2CCC(CN3CCC(c4c[nH]c5ccccc45)CC3)CC2)cc1 (centres unmarked) [TCMDC-139702] | – | 110 |
| Cc1cc(-c2cccc(CNCCc3ccc(Cl)cc3)c2)cnc1N [TCMDC-138091] | 14.17 | – |
| CCNc1cc(C(=O)N[C@@H](Cc2ccccc2)[C@H](O)CNC2CCCC2)cc(N2CCCC2=O)c1 [TCMDC-138844] | 16.89 | – |
| Cc1cc(N2CCCN(C)CC2)nc(Nc2ccc(Br)cc2)n1 [TCMDC-137014] | 8.487 | – |
| CCc1cn2c3c(cc(C(=O)N[C@@H](Cc4ccccc4)[C@H](O)CNC4CCCC4)cc13)N(C)S(=O)(=O)CC2 [TCMDC-135803] | 56.31 | – |
| CS(=O)(=O)c1ccc(CCNCc2ccc(-c3ccc(CNC4CCN(Cc5ccccc5)CC4)cc3)nc2)cc1 [TCMDC-141614] | 33.12 | – |
| Oc1ccccc1-c1nc2cccnc2n1CCc1cccc(C(F)(F)F)c1 [TCMDC-135091] | 14.7 | – |
| O=C(O)c1ccc2nc(-c3ccccn3)c(-c3ccccn3)nc2c1 [TCMDC-123820] | -4.631 | – |

| Structure (SMILES) | % Inhibition [%] | % Inhibition (% Inhibition) [%] |
| --- | --- | --- |
| Cc1cc(Nc2cccc(C(F)(F)F)c2)nc(Nc2cccc(C(F)(F)F)c2)n1 [TCMDC-124213] | -15.06 | – |
| CC(C)c1ccc(NC(=O)c2ccc(C(=O)NC3CCN(Cc4ccsc4)C3)cc2)cc1 (centres unmarked) [TCMDC-136745] | -11.55 | – |
| CN(C)CCNc1ncnc2c1[nH]c1ccc(Br)cc12 [TCMDC-124584] | 3.603 | – |
| CCN1CCN(c2cc(C)c3cc(NC(=O)C=Cc4cccc(OC)c4OC)ccc3n2)CC1 [TCMDC-123803] | -23.17 | – |
| COc1ccc2nccc([C@@H](O)CN3CCC(NC(=O)/C=C/c4ccc5ccccc5n4)CC3)c2c1 [TCMDC-141104] | 76.48 | – |
| CCc1nc2nc(C)cc(Nc3cc(C)cc(C)c3)n2n1 [TCMDC-124402] | 51.49 | – |
| COc1ccc2ncc(Cl)c(CCN3CC[C@@H](CNCc4cc5c(cn4)OCS5)C3)c2n1 [TCMDC-135904] | -4.396 | – |
| CCc1c(C)nc(-n2nc(C)cc2NC(=O)c2ccc(OC)cc2OC)[nH]c1=O [TCMDC-124937] | 1.355 | – |
| CC(C)CN1CCN(CCNc2c3ccccc3nc3ccccc23)CC1 [TCMDC-138008] | 92.54 | – |
| COC(=O)c1cccc(CNCc2cccc(-c3cccc(-c4nc5cccc(C)c5[nH]4)c3)c2)c1.O=C(O)C(F)(F)F [TCMDC-132946] | 7.725 | – |
| OCC1CCN(Cc2ccc(-c3ccc(-c4nc5ccccc5[nH]4)cc3)cc2)CC1 [TCMDC-133927] | -51.35 | – |
| Cc1ccc(/C=C/C(=O)NC2CCC(CN3CCC(c4c[nH]c5ccccc45)CC3)CC2)cc1 (centres unmarked) [TCMDC-139717] | – | 80.48 |
| Cc1cc(N[C@@H](CC(C)C)C(=O)NCCOc2ccccc2)nc(NCC2CCCCC2)n1 [TCMDC-134919] | -82.39 | – |
| CCCCCCN=C(N)c1ccc2nc(-c3ccc(O)cc3)[nH]c2c1 [TCMDC-137218] | 15.89 | – |
| Cc1ccc(C)c(C=CC(=O)NC2CCC(CN3CCC(c4c[nH]c5ccccc45)CC3)CC2)c1 (centres unmarked) [TCMDC-139904] | – | 66.94 |
| COc1ccc(-c2ccc(NC(=O)c3ccc(C#N)cc3)c(F)c2)cc1CN(C)CCN(C)C [TCMDC-133366] | 57.41 | – |
| CN1CCc2cc(O)c(NS(=O)(=O)c3ccc(-c4ccc(Cl)cc4)cc3)cc2CC1 [TCMDC-141501] | -85.22 | – |
| O=C(Nc1ccc2c(c1)CCNCC2)Nc1ccc2ccccc2c1 [TCMDC-133733] | -8.361 | – |
| Cc1ccc(/C=C/C(=O)NC2CCC(CN3CCC(c4c[nH]c5ccccc45)CC3)CC2)cc1C (centres unmarked) [TCMDC-139760] | – | 36.59 |
| Cc1ccc(C)c(C=CC(=O)NC2CCC(CN3CCC(c4c[nH]c5ccccc45)CC3)CC2)c1 (centres unmarked) [TCMDC-139916] | – | -2.713 |
